# Data: PubChem BioAssay (NCATS)
# Records with an inconclusive call do not appear. A call without a number means that no potency is given here. Active and inactive are the calls of the source. Unless noted, calls come from the whole dose curve; as a rule, active = well fitted curve in the direction sought with a large enough effect; inconclusive = small, poorly fitted or top-dose-only effect, or another doubt; inactive = no such curve, though single readings can be large; an effect the other way counts as inactive or inconclusive.
# Key:
# [1] = OV-KATE Cancer Cell Toxicity qHTS against the NCATS CANVASS Library (AID 1347345)
# Summary of the method: (§1)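 Viability read-out: CellTiter-Glo luminescence after 72 h compound exposure at 37 °C/5% CO2. Cells plated at 1000/well, 4 h pre-incubation; 11-point titration. Bortezomib served as control.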
# [2] = UWB1.289 Cancer Cell Toxicity qHTS against the NCATS CANVASS Library (AID 1347347); note: nearly all actives have a fitted effect of over 60% in size; note: potency is the fitted concentration of half-maximal effect
# Summary of the method: as §1
# [3] = U-118MG Cancer Cell Toxicity qHTS against the NCATS CANVASS Library (AID 1347351); note: potency is the fitted concentration of half-maximal effect
# Summary of the method: as §1
# [4] = tested on: NAD(P)H diaphorase (Clostridium kluyveri); test: Diaphorse counterscreen qHTS: Assay Interference Panel against the NCATS CANVASS Library (AID 1347362)
# Summary of the method: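 Clostridium kluyveri diaphorase in PBS + 0.01% Tween-20 preincubated 15 min with compounds. Resazurin and NADH then added for 5 min at room temperature in the dark; resorufin fluorescence read (ex 525, em 598).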
# [5] = qHTS for Antimalaria activity screened against the NCATS CANVASS Library (AID 1347380); note: nearly all actives have a fitted effect of over 40% in size; note: potency is the fitted concentration of half-maximal effect;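 for activity change, negative = inhibition: Plasmodium falciparum strain Dd2 asexual parasites grown in red blood cells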
# Summary of the method: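 SYBR Green fluorescence at 485/535 nm was read 18 hr after lysis. This followed a 72 hr incubation at 37C in 5% O2, 5% CO2 of Dd2-infected erythrocytes (0.3% parasitemia, 2.5% final hematocrit) with compounds titrated over 11 concentrations.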
# [6] = qHTS for Activators of p53 Stress Response Pathway screened against the NCATS CANVASS Library (AID 1347388); note: potency is the fitted concentration of half-maximal effect
# Summary of the method: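 p53RE-bla HCT-116 cells (4000/well) were pre-incubated for 5 h, then treated with compound (11 points) for 16 h at 37C. After 2 h with CCF4, the 460/530 nm ratio gave reporter activation; CellTiter-Glo measured viability.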
# [7] = tested on: Zika virus NS2B-NS3 protease (linked construct); test: 384 well plate NINDS Rhodamine confirmatory qHTS for Zika virus inhibitors (AID 1347164);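 note: fluorescence from protease cleavage of Ac-LKRR-rhodamine 110 substrate; potency is the fitted concentration of half-maximal effect; nearly all actives have a fitted effect of over 65% in size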
# Summary of the method: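 Fluorescence read at ex 485 nm/em 538 nm, 25 min after adding 10 microM Ac-LKRR-Rd substrate at room temperature in the dark; signal normalized to no-enzyme and no-inhibitor controls. Enzyme final 5, 30 or 60 nM; compounds, ~15 min preincubation.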
# [8] = Primary qHTS for inhibitors of nuclear receptor binding SET domain protein 2 (NSD2) in an isogenic RCH-ACV NSD2 p.E1099K mutant (9B) (AID 1645876); note: potency is the fitted concentration of half-maximal effect; nearly all actives have a fitted effect of over 70% in size
# [9] = target: Glutathione peroxidase 1 (Homo sapiens) (UniProt P07203); test: Primary qHTS Assay for Inhibitors of Recombinant Selenoprotein Glutathione Peroxidase 1 (GPX1) (AID 1845191); note: nearly all actives have a fitted effect of over 65% in size
# Summary of the method: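 GR-coupled readout: NADPH consumption tracked by fluorescence, ex 340/em 450 nm, at t=0 and after 15 min at RT. Final mix 10 nM GPX1, 1 mM GSH, 0.5 mM CHP, 0.5 mM NADPH, 100 nM GR, 0.01% BSA, following 30 min enzyme–compound preincubation.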
# [10] = qHTS drug screen for cell cycle checkpoint inhibitors in PARPi-resistant BRCA-mutant ovarian cancer cell lines. (AID 1963452; calls by dose curve); details: PEO1/OlaR viability, CellTiter-Glo luminescence, 96 h, stronger effect = lower value
# Summary of the method: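 PEO1, PEO4 and PEO1/OlaR ovarian cancer cells, 600 per well, exposed 96 h at 37C to a dilution series. Viability read by CellTiter-Glo luminescence, normalized to DMSO and empty wells; activity summarized as Z-AUC.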
# [11] = qHTS assay to identify inhibitors of the type 1 interferon - major histocompatibility complex class I in skeletal muscle: Counter screen cell viability and HiBit confirmation (AID 1347412); details: iHSKM muscle cells + IFN-b, HiBiT or CellTiter-Glo, 24 h, at 45.9 µM (top of the series); note: nearly all actives have a fitted effect of over 60% in size
# Summary of the method: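 Duplicate plates, pinned identically: one read for HiBiT-tagged endogenous HLA-B luminescence, the other for ATP-content viability via CellTiter Glo. Cells were genome-engineered human myoblasts given 4 ng/ml IFN-b; compounds 12-pt, 1:3 from 46 uM final; 24 hr exposure.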
# [12] = Confirmation and Secondary Assay for Modulators of Hemoglobin Beta Chain Splicing at IVS2 654 locus (AID 910);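 note: HeLa cells stably carrying EGFP split by mutant beta-globin IVS2-654 intron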
# Summary of the method: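 HeLa cells stably expressing EGFP interrupted by β-globin IVS2-654 intron, seeded overnight in Opti-MEM/2% FCS, then treated 2 days at 37 °C. Restored splicing read as total peak GFP intensity per well by laser scanning cytometry (488 nm excitation, 500–520 nm emission); 500 nM antisense PNA as control.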
# [13] = Confirmatory screen NINDS Rhodamine qHTS for Zika virus inhibitors (AID 1347161); note: potency is the fitted concentration of half-maximal effect; nearly all actives have a fitted effect of over 60% in size
# Summary of the method: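 Purified linked NS2B-NS3 protease (NS2B hydrophilic domain joined to NS3 protease by flexible linker), 25 nM in 10 mM Tris-HCl pH 8.0, 0.01% Tween 20. Compounds titrated, 15 min preincubation at room temperature; 1.5 microM Rhodamine110 substrate, FITC fluorescence change over 15 min.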
# [14] = qHTS for ATAD5 Antagonist screened against the NCATS CANVASS Library (AID 1347370); note: nearly all actives have a fitted effect of over 65% in size; note: potency is the fitted concentration of half-maximal effect;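 for activity change, negative = inhibition: HEK293T cells carrying an ATAD5 luciferase reporter co-treated with 10 µM 5-fluorouridine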
# Summary of the method: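 Compounds (11-point) co-dosed with 10 µM 5-FUrd for 16 h at 37 °C onto HEK293T-ATAD5 luciferase reporter cells. Viability measured by CellTiter-Fluor fluorescence, then ATAD5 reporter signal by luminescence.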
# [15] = tested on: Zika virus NS2B-NS3 protease (linked construct); test: Primary screen NINDS Rhodamine qHTS for Zika virus inhibitors (AID 1347160); note: nearly all actives have a fitted effect of over 55% in size; note: potency is the fitted concentration of half-maximal effect
# Summary of the method: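 Enzyme (25 nM, linked NS2B-NS3) was preincubated 15 min with compound in 10 mM Tris-HCl pH 8.0, 0.01% Tween 20. Rhodamine110 substrate (1.5 microM) was then added and fluorescence read at start and after 15 min.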
# [16] = qHTS Assay for Lipid Storage Modulators (AID 1519; calls by dose curve); details: Drosophila S3 cells, BODIPY lipid droplet/cell ratio, laser cytometry, cells loaded with oleic acid
# Summary of the method: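 Cells seeded at 5,000 per well were treated with compounds over a concentration series and loaded with oleic acid (400 uM, as added). Lipid droplet fluorescence (488 nm excitation, 500-530 nm channel) was read by laser-scanning cytometry and normalized to 20 uM Triacsin C.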
# [17] = Secretion counterscreen for inhibitors of the SERCaMP assay screened against the NCATS CANVASS Library (AID 1347390);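 note: light from luciferase secreted into medium read as a measure of general secretion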; note: potency is the fitted concentration of half-maximal effect
# Summary of the method: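 Luminescence from constitutively secreted GLuc in SH-SY5Y-GLuc STOP cells, read after coelenterazine addition, served as read-out. Compounds tested 0.001 - 77 uM for 20 h at 37C; Brefeldin A as positive control.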
# Glutathione peroxidase 1 (Homo sapiens), sequence (P07203 whole entry, looked up): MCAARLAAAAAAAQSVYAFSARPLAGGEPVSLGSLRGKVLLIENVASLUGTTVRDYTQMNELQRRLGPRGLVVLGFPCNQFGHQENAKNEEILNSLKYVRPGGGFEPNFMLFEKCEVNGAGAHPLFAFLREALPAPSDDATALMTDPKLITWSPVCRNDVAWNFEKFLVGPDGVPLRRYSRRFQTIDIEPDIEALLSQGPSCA
structure (smiles),measurement,setting,value
CN1CC[C@@]2([C@@]34CCN(C)[C@@H]3Nc3ccccc34)c3ccccc3N[C@@H]12,Potency,[1],inactive
same,Potency,[2],inactive
same,Potency,[3],inactive
same,Potency,[4],inactive
same,Potency,[5],0.211 µM (active)
same,Potency,[6],inactive
COc1cc(C(=O)O)ccc1NC(=O)[C@@H]1N[C@@H](CC(C)(C)C)[C@](C#N)(c2ccc(Cl)cc2F)[C@H]1c1cccc(Cl)c1F,Potency,[7],5.62 µM (active)
same,Potency,[8],0.209 µM (active)
same,Potency,[9],inactive
same,Z-AUC,[10],2.81 (inactive)
same,Z-AUC,[10]; measured here: PEO1 parental Z-AUC,1.51
same,Z-AUC,[10]; measured here: PEO4 Z-AUC,1.24
same,"activity change, negative = inhibition",[11]; HiBiT,-14.1% (inactive)
same,"activity change, negative = inhibition",[11]; Viability,-6.71% (inactive)
CC(C)=CCc1c2c(c3occ(-c4ccc(O)c(O)c4)c(=O)c3c1O)C=CC(C)(C)O2,outcome,[12],inactive
same,Potency,[13],12.4 µM (active)
same,Potency,[7],7.94 µM (active)
CC(C)=CCC[C@]1(C)[C@H]2CC(=O)[C@@]3(CO3)[C@@H]1C2,Potency,[1],inactive
same,Potency,[2],inactive
same,Potency,[3],inactive
same,Potency,[4],inactive
same,Potency,[14],inactive
same,Potency,[6],inactive
CCCCc1nn2c(=O)cc(COC(=O)c3ccc(NC(=O)c4ccccc4Cl)cc3)nc2s1,Potency,[13],44.7 µM (active)
O=C(OC[C@H]1O[C@@H](OC(=O)c2cc(O)c(O)c(O)c2)[C@H](OC(=O)c2cc(O)c(O)c(O)c2)[C@@H](OC(=O)c2cc(O)c(O)c(O)c2)[C@@H]1OC(=O)c1cc(O)c(O)c(O)c1)c1cc(O)c(O)c(O)c1,Potency,[15],0.877 µM (active)
same,Potency,[2],18.8 µM (active)
same,Potency,[6],11.7 µM (active)
CC1COC2=C1C(=O)C(=O)c1c2ccc2c1CCCC2(C)C (stereo unspecified),outcome,[12],inactive
same,"activity change, negative = inhibition",[16]; at 57.5 µM (top of the series),2.92% (inactive)
same,max response,[16]; measured here: cell count channel max response,-7.49%
same,max response,[16]; measured here: lipid channel max response,-5.49%
same,Potency,[7],79.4 µM (active)
C/C=C(/C)c1cc(O)c(C)c2c1Oc1cc(O)cc(C)c1C(=O)O2,Potency,[15],24.7 µM (active)
same,Potency,[3],inactive
same,Potency,[4],inactive
same,Potency,[5],inactive
CC[C@H](O)CCCCC[C@@H]1NC(=O)[C@H]2CCCCN2C(=O)[C@H]([C@H](C)CC)NC(=O)[C@H](Cc2cn(OC)c3ccccc23)NC1=O,Potency,[15],15.6 µM (active)
same,Potency,[3],13.3 µM (active)
same,Potency,[4],inactive
same,Potency,[5],1.49 µM (active)
same,Potency,[6],inactive
same,Potency,[17],inactive
CO[C@H]1/C=C/CCCCC(=O)O[C@@H](/C(C)=C/[C@H](C)C(=O)C[C@H](O)CC2CC(=O)NC(=O)C2)[C@@H](C)C1,Potency,[15],49.3 µM (active)
same,Potency,[5],9.41 µM (active)
same,Potency,[6],inactive
same,Potency,[17],17.2 µM (active)
COc1cc(C2OCC3C(c4ccc(O)c(OC)c4)OCC23)ccc1O (stereo unspecified),Potency,[15],inactive
same,"activity change, negative = cytotoxicity",[2],-13.2% [at 7.64 µM] (inactive)
same,"activity change, negative = cytotoxicity",[3],-4.99% [at 7.64 µM] (inactive)
same,"activity change, negative = inhibition",[14],-9.99% [at 9.19 µM] (inactive)
C/C=C/C(=O)C1(O)CC2CC(C(=O)O)CC(C)C2C1C1=C2C(=O)NC(=O)C2=C(CCCCC)C(C)O1 (stereo unspecified),Potency,[15],49.3 µM (active)
same,Potency,[4],inactive
same,Potency,[14],16.6 µM (active)
same,Potency,[5],inactive
C/C=C(/C)c1c(Cl)c(OC)c(C)c2c1Oc1c(Cl)c(O)c(Cl)c(C)c1C(=O)O2,Potency,[15],1.39 µM (active)
same,Potency,[3],inactive
same,Potency,[5],inactive
same,Potency,[17],inactive
C[C@@H]1CC[C@]2(C(=O)O)CC[C@]3(C)C(=C2[C@H]1C)CC[C@@H]1[C@@]2(C)CC[C@H](O)C(C)(C)[C@@H]2CC[C@]13C,Potency,[15],34.9 µM (active)
same,Potency,[6],inactive
same,Potency,[17],inactive
C[C@@]1(CCC(=O)Nc2c(O)ccc(C(=O)O)c2O)C(=O)C=C[C@]23C[C@H]4C[C@H](O[C@@]4(C)C2)C31 (stereo partly specified),Potency,[1],inactive
same,Potency,[2],inactive
same,Potency,[3],inactive
same,Potency,[14],inactive
CCCc1c2c([nH]c(=O)c1C)C(=O)c1[nH]c(=O)c(C)c(CCC)c1C2=O,Potency,[15],34.9 µM (active)
same,Potency,[2],7.47 µM (active)
same,Potency,[14],inactive
same,Potency,[5],11.8 µM (active)
same,Potency,[6],inactive
COc1cc2ccc(=O)oc2c(O)c1O[C@@H]1O[C@H](CO)[C@@H](O)[C@H](O)[C@H]1O,Potency,[1],inactive
same,Potency,[2],inactive
COc1ccc(-c2oc3cc(OC)cc(OC)c3c(=O)c2O)cc1,Potency,[1],inactive
same,Potency,[2],18.8 µM (active)
same,Potency,[3],inactive
same,Potency,[4],inactive
same,Potency,[6],inactive
COC(=O)[C@]1([C@H]2CCC(=O)O2)CC(=O)c2c(O)cc(C)cc2O1,Potency,[2],inactive
same,Potency,[3],inactive
same,Potency,[4],inactive
same,Potency,[6],inactive
same,Potency,[17],inactive
CC(CCC[C@]1(C)C(=O)C=C[C@@]23C[C@]4(C)O[C@@H](C[C@@H]4[C@H]2O)C31)C(=O)O (stereo partly specified),Potency,[1],inactive
same,Potency,[2],inactive
same,Potency,[4],inactive
same,Potency,[6],inactive
same,Potency,[17],inactive
C=C[C@]1(C)CC[C@@H]([C@H](C)C(=O)CC=C(C)C)O1,Potency,[1],inactive
same,Potency,[2],inactive
same,Potency,[3],inactive
same,Potency,[5],inactive
same,Potency,[17],inactive
COC(=O)c1cccc2oc(-c3cccc4oc(-c5c(C)cccc5O)nc34)nc12,Potency,[1],inactive
same,Potency,[2],5.29 µM (active)
same,Potency,[6],inactive
C=C1[C@@]2(C)CC3C4(C)CCC(O)C(C)(C)C4CCC3(C)[C@]1(C(=O)OC)C(=O)C(C)(O)C2=O (stereo partly specified),Potency,[1],inactive
same,Potency,[2],inactive
same,Potency,[5],inactive
same,Potency,[6],inactive
CC1=C(C)C(=O)OC(C(C)C2(O)CCC3C4C5OC5C5(O)CC=CC(=O)C5(C)C4CCC32C)C1 (stereo unspecified),Potency,[1],inactive
same,Potency,[3],inactive
same,Potency,[4],inactive
same,Potency,[14],inactive
COc1cc2oc3ccccc3c(=O)c2cc1OC,Potency,[1],inactive
same,Potency,[2],inactive
same,Potency,[3],30.6 µM (active)
same,Potency,[14],inactive
same,Potency,[5],0.0049 µM (active)
COc1ccc([C@@H]2c3cc4c(cc3C(=O)C(C)C2C)OCO4)cc1OC (stereo partly specified),Potency,[1],inactive
same,Potency,[2],inactive
same,Potency,[4],inactive
same,Potency,[6],inactive
C[C@H](c1cnc(N)[nH]1)c1ccc(O)c2[nH]cc(-c3cnc(-c4c[nH]c5ccccc45)c(=O)[nH]3)c12,Potency,[1],inactive
same,Potency,[2],inactive
same,Potency,[3],inactive
same,Potency,[17],inactive
